Results filed as inconclusive are left out. Active and inactive are the calls of the source. Unless noted, calls follow the shape of the dose curve; as a rule, active = well fitted curve in the direction sought with a large enough effect in the repeat runs; inconclusive = weak or mixed curves; inactive = no such curve, though single readings can be large; an effect the other way counts as inactive or inconclusive.
Key:
[1] = A CellTox Green Cytotoxicity Assay to monitor cytotoxicity in HepG2 cells - 16 hour (AID 1224876); also: nearly all actives have a fitted effect of over 45% in size
Procedure, shortened: (§1)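 HepG2, 600 cells/well premixed w/ CellTox Green; 5 h settle, 37 C/5% CO2; pintool cpd add (DMSO); 37 C, 40 h; fluorescence read at 0, 8, 16, 24, 32, 40 h.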

[2] = qHTS RealTime-Glo MT Cell Viability Assay in HepG2 cells - 32 hour (AID 1224877); also: nearly all actives have a fitted effect of over 55% in size
Procedure, shortened: (§2)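 Real-time, nonlytic viability: 600 HepG2 cells/well mixed with NanoLuc enzyme plus prosubstrate; 5 h settle, compound (DMSO) added by pintool; luminescence monitored over 40 h at 37 C.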

[3] = A CellTox Green Cytotoxicity Assay to monitor cytotoxicity in HepG2 cells - 24 hour (AID 1224878); also: nearly all actives have a fitted effect of over 45% in size
Procedure, shortened: as §1

[4] = A CellTox Green Cytotoxicity Assay to monitor cytotoxicity in HepG2 cells - 40 hour (AID 1224879); also: nearly all actives have a fitted effect of over 40% in size
Procedure, shortened: as §1

[5] = qHTS RealTime-Glo MT Cell Viability Assay in HEK293 cells - 0 hour (AID 1224880); also: top concentration of the series differs between compounds; nearly all actives have a fitted effect of over 45% in size
Procedure, shortened: (§3)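 Luminescence readout at each listed time point; HEK293, 600 cells/well, RealTime-Glo MT reagent added with cells; compounds pinned (23 nL in DMSO) after 5 h at 37 C; continuous culture at 37 C.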

[6] = A CellTox Green Cytotoxicity Assay to monitor cytotoxicity in HEK293 cells - 32 hour (AID 1224881); also: nearly all actives have a fitted effect of over 40% in size
Procedure, shortened: (§4)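 Read-out: fluorescence of a cell-impermeant cyanine dye staining DNA of dead cells, proportional to cytotoxicity. HEK293, 600 cells/well with reagent, compound (23 nL DMSO) added after 5 h; reads at 0, 8, 16, 24, 32, 40 h.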

[7] = A CellTox Green Cytotoxicity Assay to monitor cytotoxicity in HepG2 cells - 0 hour (AID 1224882); also: nearly all actives have a fitted effect of over 35% in size
Procedure, shortened: as §1

[8] = A CellTox Green Cytotoxicity Assay to monitor cytotoxicity in HepG2 cells - 32 hour (AID 1224883); also: nearly all actives have a fitted effect of over 50% in size
Procedure, shortened: as §1

[9] = A CellTox Green Cytotoxicity Assay to monitor cytotoxicity in HEK293 cells - 8 hour (AID 1224884); also: nearly all actives have a fitted effect of over 35% in size
Procedure, shortened: as §4

[10] = qHTS RealTime-Glo MT Cell Viability Assay in HepG2 cells - 16 hour (AID 1224885); also: nearly all actives have a fitted effect of over 50% in size
Procedure, shortened: as §2

[11] = qHTS RealTime-Glo MT Cell Viability Assay in HEK293 cells - 24 hour (AID 1224886); also: top concentration of the series differs between compounds; nearly all actives have a fitted effect of over 50% in size
Procedure, shortened: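 Cells + reagent dispensed (600 cells/well, HEK293) → 5 h at 37 C/5% CO2 → 23 nL compound in DMSO pinned → 40 h at 37 C → luminescence read at 0, 8, 16, 24, 32, 40 h.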

[12] = qHTS RealTime-Glo MT Cell Viability Assay in HEK293 cells - 8 hour (AID 1224887); also: top concentration of the series differs between compounds; nearly all actives have a fitted effect of over 50% in size
Procedure, shortened: as §3

[13] = A CellTox Green Cytotoxicity Assay to monitor cytotoxicity in HEK293 cells - 16 hour (AID 1224888); also: nearly all actives have a fitted effect of over 35% in size
Procedure, shortened: as §4

[14] = qHTS RealTime-Glo MT Cell Viability Assay in HepG2 cells - 0 hour (AID 1224889); also: nearly all actives have a fitted effect of over 50% in size
Procedure, shortened: as §2

[15] = A CellTox Green Cytotoxicity Assay to monitor cytotoxicity in HepG2 cells - 8 hour (AID 1224890); also: nearly all actives have a fitted effect of over 45% in size
Procedure, shortened: as §1

[16] = qHTS assay to identify small molecule antagonists of the estrogen receptor alpha (ER-alpha) signaling pathway using the BG1 cell line in the presence of 0.1 nM 17-beta-estradiol - cell viability counter screen (AID 1259241); also: nearly all actives have a fitted effect of over 40% in size
Procedure, shortened: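 Cells were plated and left 24 hr, compounds in DMSO were pinned in, 17beta-estradiol was added to 0.1 nM final, and after 22 hr CellTiter-Fluor reagent was added for 30 min before fluorescence was read.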

[17] = qHTS assay to identify small molecule antagonists of the androgen receptor (AR) signaling pathway using the MDA cell line in the presence of 0.5 nM R1881 - cell viability counter screen (AID 1259242); also: nearly all actives have a fitted effect of over 45% in size
Procedure, shortened: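 Live-cell protease fluorescence, CellTiter-Fluor, 30 min at 37C. Cells: MDA-kb2, 3,000/well, preincubated 5 hr. Compounds plus 0.5 nM R1881 final, 16 hr, 37C, 0% CO2.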

[18] = molecular target: Estrogen receptor (Homo sapiens) (UniProt P03372); test: qHTS assay to identify small molecule antagonists of the estrogen receptor alpha (ER-alpha) signaling pathway using the BG1 cell line in the presence of 0.1 nM 17-beta-estradiol (AID 1259244); also: nearly all actives have a fitted effect of over 50% in size
Estrogen receptor (Homo sapiens), sequence (P03372 whole entry, looked up): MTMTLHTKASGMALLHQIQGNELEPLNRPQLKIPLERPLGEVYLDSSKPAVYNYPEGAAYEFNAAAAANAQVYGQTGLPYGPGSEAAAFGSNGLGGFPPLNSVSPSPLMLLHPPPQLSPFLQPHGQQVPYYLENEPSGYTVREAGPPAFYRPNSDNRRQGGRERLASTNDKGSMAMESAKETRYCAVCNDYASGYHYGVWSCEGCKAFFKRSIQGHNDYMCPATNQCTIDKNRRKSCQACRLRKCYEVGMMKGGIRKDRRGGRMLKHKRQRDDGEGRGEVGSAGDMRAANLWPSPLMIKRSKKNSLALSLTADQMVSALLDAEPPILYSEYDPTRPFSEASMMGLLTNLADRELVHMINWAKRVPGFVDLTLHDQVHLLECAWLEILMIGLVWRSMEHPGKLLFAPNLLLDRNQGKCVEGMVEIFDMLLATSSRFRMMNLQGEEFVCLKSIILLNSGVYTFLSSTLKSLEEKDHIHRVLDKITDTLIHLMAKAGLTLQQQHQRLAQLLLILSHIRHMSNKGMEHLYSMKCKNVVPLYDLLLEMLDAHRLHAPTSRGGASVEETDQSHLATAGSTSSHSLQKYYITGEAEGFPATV
Procedure, shortened: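 Luminescence after ONE-Glo (30 min, room temperature) measured ERE-luciferase activity in VM7Luc4E2 cells treated 22 h with compound and 0.1 nM final 17beta-estradiol as stimulator.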

[19] = qHTS assay to identify small molecule HDAC inhibitors (AID 1259364)
Procedure, shortened: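 HCT-116 (wild type), 1,500 cells/well, overnight; compound 2 hr 37C 5% CO2; HDAC-Glo I/II reagent 30 min RT; luminescence readout.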

[20] = qHTS assay to identify small molecule phospholipidosis (PLD) inducers (AID 1259344; active = well fitted curve in the direction sought with a large enough effect; an effect the other way counts as inactive or inconclusive)
Procedure, shortened: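 Phospholipid accumulation was scored by imaging: fixed, Hoechst-counterstained HepG2 cells stained with LipidTOX Red after 24 h compound exposure at 37 C. Read-outs were pit count and pit intensity per well or per cell, with amiodarone and DMSO controls.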

Measured: Potency

COC(=O)CCC(=O)O
not listed: [20]
inactive: all other assays above

O=C(O)c1ccc(OCCN2CCCCC2)cc1
not listed: [19] | [20]
inactive: all other assays above

CCCCCCCCCCCCCC(=O)OC
not listed: [20]
inactive: all other assays above

CCCCCCCC[Si](OCC)(OCC)OCC
not listed: [18] | [19] | [20]
inactive: all other assays above

CC(=O)N(CC(O)CO)c1c(I)c(C(=O)NCC(O)CO)c(I)c(C(=O)NCC(O)CO)c1I (configuration not stated)
inactive: all assays above

Cc1cc(O)c2c(c1)C(=O)c1cccc(O)c1C2=O
not listed: [19] | [20]
inactive: all other assays above

C=COCCOCCOC=C
not listed: [18] | [19] | [20]
inactive: all other assays above

NC(=O)C1(N2CCCCC2)CCN(CCCC(=O)c2ccc(F)cc2)CC1
not listed: [19]
inactive: all other assays above

CC(=O)OC(C)c1ccccc1 (configuration not stated)
not listed: [20]
inactive: all other assays above

CCN(CCO)c1cccc(C)c1
not listed: [19] | [20]
inactive: all other assays above

NCCc1ccn[nH]1
inactive: all assays above

CCCCCCCCCCC
not listed: [20]
inactive: all other assays above

Cc1cccc(C(=O)O)c1[N+](=O)[O-]
not listed: [20]
inactive: all other assays above
